# From PubChem BioAssay (NCATS)
# Results filed as inconclusive are left out. A call without a number means that no potency is given here. Values without a mark were called inactive. Active and inactive are the calls of the source. Unless noted, the call rests on the fitted dose curve; in most records, active means well fitted curve in the direction sought with a large enough effect; inconclusive means small, poorly fitted or top-dose-only effect, or another doubt; inactive means no such curve, though single readings can be large; an effect the other way counts as inactive or inconclusive.
# Tests used:
# [1] = biological target: Ubiquitin carboxyl-terminal hydrolase 1 (Homo sapiens) (UniProt O94782); assay: Inhibitors of USP1/UAF1: Pilot qHTS (AID 504865);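 further: rhodamine fluorescence freed from ubiquitin-rhodamine substrate followed over time; top concentration of the series differs between compounds; nearly all actives have a fitted effect of over 35% in size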
# How it was run: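 1nM USP1/UAF1 + cpd, 15 min RT; start w/ Ub-Rho 150nM final; kinetic FL 480/540 nm, 6 reads q60 s. Buffer 50mM HEPES pH 7.8, 0.5mM EDTA, 1mM TCEP, 0.01% Tween-20, 0.1 mg/ml BSA.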
# [2] = biological target: Luciferin 4-monooxygenase (Photinus pyralis) (UniProt P08659); assay: Biochemical firefly luciferase enzyme assay for NPC (AID 624030);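 further: purified P. pyralis luciferase at 10 nM with luciferin and ATP substrate; nearly all actives have a fitted effect of over 70% in size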
# How it was run: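 Counter-screen for direct inhibition of the luciferase enzyme by approved-drug library compounds, run at 10 nM enzyme in 50 mM Tris acetate (final). Luminescence was read within 5 min of enzyme-buffer addition and normalized to PTC124 versus DMSO (0%).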
# [3] = S16 Schwann cell viability assay (CellTiter-Glo assay) (AID 624031);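 further: cellular ATP luminescence as a viability measure; nearly all actives have a fitted effect of over 70% in size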
# How it was run: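 Luminescent ATP read-out (CellTiter-Glo) after 24 h compound exposure of native S16 rat Schwann cells at 37 °C. Signals were normalized between cell-free wells and DMSO-treated cells, set as 0% activity.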
# [4] = S16 Schwann cell PMP22 intronic element beta-lactamase assay (AID 624044; calls by dose curve; further: nearly all actives have a fitted effect of over 15% in size); conditions: S16 rat Schwann cells, PMP22 element beta-lactamase FRET, 24 h; ratio activity, negative = inhibition: at 38.3 µM (top of the series)
# How it was run: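 Beta-lactamase reporter under a PMP22 intronic regulatory element in stable S16 rat Schwann cells; 24 h compound exposure. 460 nm blue signal normalized between DMSO (0%) and potassium clavulanate, with 535 nm FRET tracking viability; curves classed by r2 and response.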
# [5] = qHTS profiling for inhibitors of Plasmodium falciparum proliferation (AID 504749); further: potency means the concentration at half of the fitted maximal effect; on all read-outs here: nearly all actives have a fitted effect of over 60% in size; conditions: P. falciparum in erythrocytes, SYBR Green DNA, 72 h; for activity, negative = inhibition: at 28.7 µM (top of the series)
# How it was run: (§1)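 Fluorescence of SYBR Green-bound parasite DNA, read at 485/535 nm, served as the growth measure. Infected erythrocytes were cultured with compound 72 h; artemisinin (0.29 uM) and DMSO wells defined the normalization range.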
# C2A = assay: as above; conditions: P. falciparum in erythrocytes, SYBR Green DNA, 72 h; series mostly up to 28.7 µM
# How it was run: as §1
# CP192 = assay: as above; conditions: P. falciparum in erythrocytes, SYBR Green DNA, 72 h; series mostly up to 28.7 µM
# How it was run: as §1
# CP201 = assay: as above; conditions: P. falciparum in erythrocytes, SYBR Green DNA, 72 h; series mostly up to 28.7 µM
# How it was run: as §1
# CP215 = assay: as above; conditions: P. falciparum in erythrocytes, SYBR Green DNA, 72 h; series mostly up to 28.7 µM
# How it was run: as §1
# CP237 = assay: as above; conditions: P. falciparum in erythrocytes, SYBR Green DNA, 72 h; series mostly up to 28.7 µM
# How it was run: as §1
# CP268 = assay: as above; conditions: P. falciparum in erythrocytes, SYBR Green DNA, 72 h; series mostly up to 28.7 µM
# How it was run: as §1
# CP269 = assay: as above; conditions: P. falciparum in erythrocytes, SYBR Green DNA, 72 h; series mostly up to 28.7 µM
# How it was run: as §1
# ECU = assay: as above; conditions: P. falciparum in erythrocytes, SYBR Green DNA, 72 h; series mostly up to 28.7 µM
# How it was run: as §1
# FAB9 = assay: as above; conditions: P. falciparum in erythrocytes, SYBR Green DNA, 72 h; series mostly up to 28.7 µM
# How it was run: as §1
# JCK = assay: as above; conditions: P. falciparum in erythrocytes, SYBR Green DNA, 72 h; series mostly up to 28.7 µM
# How it was run: as §1
# PC15 = assay: as above; conditions: P. falciparum in erythrocytes, SYBR Green DNA, 72 h; series mostly up to 28.7 µM
# How it was run: as §1
# CP238 = assay: as above; conditions: P. falciparum in erythrocytes, SYBR Green DNA, 72 h; series mostly up to 28.7 µM
# How it was run: as §1
# CP325 = assay: as above; conditions: P. falciparum in erythrocytes, SYBR Green DNA, 72 h; series mostly up to 28.7 µM
# How it was run: as §1
# PC49 = assay: as above; conditions: P. falciparum in erythrocytes, SYBR Green DNA, 72 h; series mostly up to 28.7 µM
# How it was run: as §1
# [6] = biological target: Cytochrome P450 3A4 (Homo sapiens) (UniProt P08684); assay: qHTS Assay for Inhibitors and Substrates of Cytochrome P450 3A4 (AID 884); further: nearly all actives have a fitted effect of over 50% in size
# How it was run: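 Luminescent readout of luciferin produced by CYP3A4 (20 nM) dealkylation of Luciferin-PPXE, 25 uM (its KM). NADPH-driven reaction ran 60 min at RT after 10 min compound preincubation; data scaled to 57 uM ketoconazole as 100% inhibition.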
# Chain of Ubiquitin carboxyl-terminal hydrolase 1 (Homo sapiens) (O94782 whole entry, looked up): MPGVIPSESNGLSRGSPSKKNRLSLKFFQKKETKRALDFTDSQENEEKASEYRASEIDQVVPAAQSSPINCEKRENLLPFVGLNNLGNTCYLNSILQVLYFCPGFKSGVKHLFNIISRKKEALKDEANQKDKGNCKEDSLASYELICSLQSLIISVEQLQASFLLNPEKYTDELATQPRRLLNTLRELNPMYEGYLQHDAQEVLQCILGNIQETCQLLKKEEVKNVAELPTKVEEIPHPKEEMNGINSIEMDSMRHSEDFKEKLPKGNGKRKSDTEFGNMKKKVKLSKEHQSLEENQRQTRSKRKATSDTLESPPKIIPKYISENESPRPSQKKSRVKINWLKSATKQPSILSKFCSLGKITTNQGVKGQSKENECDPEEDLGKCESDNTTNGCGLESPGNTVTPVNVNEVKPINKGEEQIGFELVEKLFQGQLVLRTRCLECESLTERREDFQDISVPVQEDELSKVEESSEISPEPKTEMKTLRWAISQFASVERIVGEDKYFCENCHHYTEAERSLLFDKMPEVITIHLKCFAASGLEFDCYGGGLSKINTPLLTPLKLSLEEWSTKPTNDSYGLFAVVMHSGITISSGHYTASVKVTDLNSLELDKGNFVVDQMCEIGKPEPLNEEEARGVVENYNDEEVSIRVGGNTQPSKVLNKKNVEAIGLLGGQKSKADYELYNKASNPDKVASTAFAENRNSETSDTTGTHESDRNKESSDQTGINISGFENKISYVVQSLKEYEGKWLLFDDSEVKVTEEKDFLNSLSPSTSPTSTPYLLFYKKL
# Chain of Luciferin 4-monooxygenase (Photinus pyralis) (P08659 whole entry, looked up): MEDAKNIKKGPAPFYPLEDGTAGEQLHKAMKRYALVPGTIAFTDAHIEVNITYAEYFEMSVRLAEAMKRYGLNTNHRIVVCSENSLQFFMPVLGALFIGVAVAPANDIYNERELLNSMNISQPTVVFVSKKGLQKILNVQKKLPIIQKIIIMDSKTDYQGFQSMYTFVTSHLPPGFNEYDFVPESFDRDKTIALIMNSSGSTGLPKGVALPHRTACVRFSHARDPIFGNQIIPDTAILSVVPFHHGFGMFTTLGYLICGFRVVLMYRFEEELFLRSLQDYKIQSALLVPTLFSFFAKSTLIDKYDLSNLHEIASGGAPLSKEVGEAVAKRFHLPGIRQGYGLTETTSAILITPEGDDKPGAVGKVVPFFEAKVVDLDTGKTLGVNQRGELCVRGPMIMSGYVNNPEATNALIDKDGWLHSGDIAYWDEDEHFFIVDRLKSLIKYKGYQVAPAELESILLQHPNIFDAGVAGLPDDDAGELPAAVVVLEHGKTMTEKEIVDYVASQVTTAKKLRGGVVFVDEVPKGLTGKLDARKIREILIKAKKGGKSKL
# Chain of Cytochrome P450 3A4 (Homo sapiens) (P08684 whole entry, looked up): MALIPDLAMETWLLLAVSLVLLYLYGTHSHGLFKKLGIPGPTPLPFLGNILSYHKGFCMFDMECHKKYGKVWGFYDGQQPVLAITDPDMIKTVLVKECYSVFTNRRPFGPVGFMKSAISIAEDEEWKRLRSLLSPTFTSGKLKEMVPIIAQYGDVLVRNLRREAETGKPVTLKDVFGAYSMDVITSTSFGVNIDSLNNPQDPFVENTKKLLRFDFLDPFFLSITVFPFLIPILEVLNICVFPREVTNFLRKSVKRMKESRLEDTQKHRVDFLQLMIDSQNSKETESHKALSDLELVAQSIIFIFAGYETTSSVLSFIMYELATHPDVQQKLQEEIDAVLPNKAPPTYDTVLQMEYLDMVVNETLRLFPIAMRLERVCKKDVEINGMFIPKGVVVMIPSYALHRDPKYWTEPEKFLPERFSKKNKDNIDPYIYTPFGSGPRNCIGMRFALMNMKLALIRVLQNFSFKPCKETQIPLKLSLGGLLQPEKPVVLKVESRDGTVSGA
smiles,measurement,setting,value
CCC(=O)OC1(c2ccccc2)CCN(C)CC1C (stereo not given),Potency,[1],inactive
same,Potency,[2],inactive
same,Potency,[3],inactive
same,Potency,[4],inactive
same,"activity, negative = inhibition",[5]; parasite line A,-1.38%
same,"activity, negative = inhibition",[5]; parasite line B,2.19%
same,Potency,C2A,inactive
same,Potency,CP192,inactive
same,Potency,CP201,inactive
same,Potency,CP215,inactive
same,Potency,CP237,3.98 µM (active)
same,Potency,CP268,inactive
same,Potency,CP269,inactive
same,Potency,ECU,inactive
same,Potency,FAB9,inactive
same,Potency,JCK,inactive
same,Potency,PC15,inactive
CN1[C@@H]2CC(OC(=O)[C@@H](CO)c3ccccc3)C[C@@H]1[C@H]1O[C@H]12 (stereo not given in full),Potency,[1],inactive
NCC1O[C@@H](O[C@H]2C(O)C(O[C@@H]3C(O[C@H]4OC(CO)C(O)C(O)C4N)C(N)CC(N)[C@H]3O)O[C@@H]2CO)C(N)C(O)C1O (stereo not given in full),Potency,[1],inactive
CC(=O)O[C@H]1C[C@H](O[C@H]2[C@@H](O)CC(O[C@H]3[C@@H](O)C[C@H](O[C@H]4CC[C@@]5(C)[C@H](CC[C@@H]6[C@@H]5CC[C@]5(C)[C@@H](C7=CC(=O)OC7)CC[C@]65O)C4)O[C@@H]3C)O[C@@H]2C)O[C@H](C)[C@H]1O[C@@H]1O[C@H](CO)[C@@H](O)[C@H](O)[C@H]1O (stereo not given in full),Potency,[1],inactive
same,Potency,[2],inactive
same,Potency,[3],inactive
same,Potency,[4],inactive
same,"activity, negative = inhibition",[5]; parasite line A,9.47%
same,"activity, negative = inhibition",[5]; parasite line B,16.3%
same,Potency,C2A,inactive
same,Potency,CP192,inactive
same,Potency,CP201,inactive
same,Potency,CP215,inactive
same,Potency,CP238,inactive
same,Potency,CP268,inactive
same,Potency,CP269,inactive
same,Potency,CP325,inactive
same,Potency,ECU,inactive
same,Potency,FAB9,inactive
same,Potency,JCK,inactive
same,Potency,PC49,inactive
O=C1CC2OCC=C3CN4CCC56c7ccccc7N1C5[C@H]2[C@H]3C[C@H]46 (stereo not given in full) (tested in a mixture with another compound),Potency,[1],inactive
same,Potency,[3],inactive
same,Potency,[4],inactive
same,Potency,C2A,inactive
same,Potency,CP192,inactive
same,Potency,CP201,inactive
same,Potency,CP237,inactive
same,Potency,CP238,inactive
same,Potency,CP268,inactive
same,Potency,CP269,inactive
same,Potency,CP325,inactive
same,Potency,JCK,inactive
same,Potency,PC15,inactive
C[C@]12CCC3C(CCC4=C(Cl)C(=O)CC[C@@]43C)C1CCC2O (stereo not given in full),Potency,[1],inactive
same,Potency,[2],inactive
same,Potency,[3],inactive
same,"activity, negative = inhibition",[5]; parasite line A,-5.63%
same,"activity, negative = inhibition",[5]; parasite line B,-11.9%
same,Potency,C2A,inactive
same,Potency,CP192,inactive
same,Potency,CP201,inactive
same,Potency,CP215,inactive
same,Potency,CP237,inactive
same,Potency,CP238,inactive
same,Potency,CP268,inactive
same,Potency,CP269,inactive
same,Potency,CP325,inactive
same,Potency,ECU,inactive
same,Potency,FAB9,inactive
same,Potency,JCK,inactive
same,Potency,PC15,inactive
same,Potency,PC49,inactive
CN(C)[C@@H](Cc1ccccc1)c1ccccc1,Potency,[1],inactive
same,Potency,[2],inactive
same,Potency,[3],inactive
same,Potency,[4],inactive
same,"activity, negative = inhibition",[5]; parasite line A,6.12%
same,"activity, negative = inhibition",[5]; parasite line B,4.62%
same,Potency,C2A,inactive
same,Potency,CP192,inactive
same,Potency,CP201,inactive
same,Potency,CP215,inactive
same,Potency,CP237,8.91 µM (active)
same,Potency,CP238,inactive
same,Potency,CP268,inactive
same,Potency,CP269,inactive
same,Potency,CP325,inactive
same,Potency,ECU,inactive
same,Potency,FAB9,inactive
same,Potency,JCK,inactive
same,Potency,PC15,inactive
same,Potency,PC49,inactive
CC(C)CCC(=O)OC1CCC2C3CCC4=CC(=O)CC[C@]4(C)C3CC[C@]12C (stereo not given in full),Potency,[2],inactive
same,Potency,[5]; parasite line A,10 µM (active)
same,Potency,CP192,inactive
same,Potency,CP201,inactive
same,Potency,CP215,inactive
same,Potency,CP237,11.2 µM (active)
same,Potency,CP268,inactive
same,Potency,CP269,inactive
same,Potency,CP325,inactive
same,Potency,ECU,10 µM (active)
same,Potency,FAB9,inactive
same,Potency,JCK,inactive
same,Potency,PC49,inactive
CC1CC[C@@]2(NC1)OC1CC3C4CC[C@@H]5CC(O)CC[C@@]5(C)C4CC[C@]3(C)C1C2C (stereo not given in full),Potency,[6],inactive
same,Potency,[2],inactive
same,Potency,[3],inactive
same,Potency,[4],inactive
same,Potency,C2A,inactive
same,Potency,CP192,inactive
same,Potency,CP201,inactive
same,Potency,CP215,inactive
same,Potency,CP237,inactive
same,Potency,CP238,inactive
same,Potency,CP268,inactive
same,Potency,CP269,inactive
same,Potency,CP325,inactive
same,Potency,ECU,12.6 µM (active)
same,Potency,FAB9,inactive
same,Potency,JCK,inactive
same,Potency,PC15,inactive
same,Potency,PC49,inactive
O=C1CC2OCC=C3CN4CC[C@]56c7ccccc7N1C5C2[C@H]3C[C@H]46 (stereo not given in full),Potency,[1],inactive
same,Potency,[3],inactive
same,Potency,[4],inactive
same,"activity, negative = inhibition",[5]; parasite line B,-18.7%
same,Potency,CP237,5.01 µM (active)
same,Potency,CP238,10 µM (active)
same,Potency,CP325,13.5 µM (active)
same,Potency,FAB9,inactive
same,Potency,PC15,inactive
same,Potency,PC49,inactive
CC(=O)[C@H]1CC[C@H]2C3CC[C@H]4C[C@H](O)CC[C@]4(C)C3CC[C@]12C (stereo not given in full),Potency,[1],inactive
same,Potency,[2],inactive
same,Potency,[3],inactive
same,Potency,[4],inactive
same,"activity, negative = inhibition",[5]; parasite line A,-11.3%
same,"activity, negative = inhibition",[5]; parasite line B,2.02%
same,Potency,C2A,inactive
same,Potency,CP192,inactive
same,Potency,CP201,inactive
same,Potency,CP215,inactive
same,Potency,CP237,inactive
same,Potency,CP238,inactive
same,Potency,CP268,inactive
same,Potency,CP269,inactive
same,Potency,CP325,inactive
same,Potency,ECU,inactive
same,Potency,FAB9,inactive
same,Potency,JCK,inactive
same,Potency,PC15,inactive
same,Potency,PC49,inactive
